Experimental findings from PubChem BioAssay AID602163 (The Scripps Research Institute Molecular Screening Center, 2012) are described below.

“And” between values parts separate entries of the source, which are not always exact repeats. Equal entries are not always repeated. Out of some 360,000 compounds screened, about 1,100 (0.31%) were called active. Shown is part of a subset that was picked to be rich in actives. A number with no mark means an inactive call. Rule as the data show it: active = activation above about 7.5%; inactive = the rest.

The assay concerns Methionine sulfoxide reductase A (Bos taurus). Put plainly: bovine MsrA enzyme activators, primary screen, biochemical, absorbance, HTS (AID 602163).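 Also: 0% = vehicle and 100% = reference activator.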 The following applies: purified bovine MsrA, absorbance read-out; at 10.6 µM; stronger effect = higher value.
On to `CCCCNC(=O)C1(c2ccc(OC)cc2)CCOCC1`, for which the activation is 2.44%.
With `COC(C/C=C/C(=O)[C@@H](C)OCc1ccccc1)OC` the figure was 5.11%.
In the case of `CC[C@]1(O)C[C@@H]2CN(CCc3c([nH]c4ccccc34)[C@@](C(=O)OC)(c3cc4c(cc3OC)N(C)[C@H]3[C@@](O)(C(=O)OC)[C@H](OC(C)=O)[C@]5(CC)C=CCN6CC[C@]43[C@@H]65)C2)C1`, the activation was -0.23%.
In the case of `Nc1ccc2[nH]c(=S)sc2c1`, the activation was 0.61%.
With `Cc1ccc(COC(=O)CN2C(=O)NC3(CCCC3)C2=O)cc1` the figure was 10.9% (active); with `O=c1oc2ccc(C#CC3(O)CCCCC3)cc2cc1-n1cc(-c2ccsc2)nn1`, -0.09%.
For the compound `O=C(NCc1ccccc1)C1c2ccccc2OCC(=O)N1CCCN1CCOCC1` (centres undefined), the activation is -2.2%.
In the case of `CN(C(=O)c1cccc(NC(=O)Cc2ccc(NC(=O)C3CCCN(C(=O)C4CCCC4)C3)cc2)c1)C1CCC1` (centres undefined), the activation is -1.96%.
Take `COc1ccc(NC(=O)NCc2ccc3c(c2)OCO3)c(OC)c1`: the activation is -3.53%.
With `CC1(C)SC2C(NC(=O)COc3ccccc3)C(=O)N2C1C(=O)O` (centres undefined) the figure was -2.47% and -3.56%; with `COc1ccccc1-n1cn[nH]c1=S`, 9.25% (active); with `COCC(=O)Nc1c(I)c(C(=O)NCC(O)CO)c(I)c(C(=O)N(C)CC(O)CO)c1I` (centres undefined), -1.2%.
On to `CC1Oc2ccccc2N(Cc2cccnc2)C1=O` (centres undefined), for which the activation was -2.41%.
For `CCOC(=O)c1cc(-c2ccccc2C)n(Cc2cc(C)no2)n1`, the activation is -2.88%.
For `COc1cc(OC)cc(-c2c(C#Cc3ccsc3)c3cc(-c4ccc(SC)cc4)ccc3n2C)c1`, the activation is -0.65%.
As to `CCN(CC(=O)Nc1ccccc1OC)C(=O)Cn1cnc2ccccc2c1=O`, the activation was -6.89%.
With `COC(=O)c1scc(S(=O)(=O)C(C)(C)C)c1-n1cccc1` the figure was -1.27%; with `COc1cc(NC(=O)COC(=O)c2ccc([N+](=O)[O-])s2)cc(OC)c1OC`, 10.6% (active); with `CCS(=O)(=O)c1ccc2c(c1)N(S(=O)(=O)c1ccccc1)CC(C(=O)O)O2` (centres undefined), -3.49%.
With `COc1cccc(CNn2cn[nH]c2=S)c1OCc1ccccc1` the figure was -8.32%; with `CCOC(=O)C(C)n1cnc2c(nnn2-c2cccc(OC)c2)c1=O` (centres undefined), -0.63%.
Consider `O=C1[C@@H]2C(Cc3ccc(O)cc3)NC3(C(=O)Nc4ccc(F)cc43)[C@@H]2C(=O)N1c1ccc(F)cc1` (some centres undefined), for which the activation is -1.38%.
For the compound `Cc1cccc(-n2cnc(C(=O)NNC(=S)Nc3ccccc3)c2)n1`, the activation is -2.6%.
Take `CCn1c(C)nc2c1C(=O)c1ccccc1C2=O`: the activation was 6.51%.
Regarding `CCOc1cccc(-n2nnnc2-c2ccc(OC)cc2)c1`, the activation is 15.8% (active).
The value for `CCOc1ccc(CCNC(=O)COC(=O)C2CCN(S(=O)(=O)c3ccccc3)CC2)cc1OCC` was -3.79%.
For `O=C(Nc1c(Br)cc2c(c1Br)Cc1cc([N+](=O)[O-])ccc1-2)C(Cl)Cl`, the activation is -0.8%.
The value for `C/C=C/C(=O)OCC(=O)Nc1ccc(F)cc1Cl` was -7.53%; that for `O=C(Nc1ccccc1)c1nnsc1S(=O)(=O)c1ccc(Cl)cc1` was -11.8%.
Turning to `CN1C(=O)c2ccccc2C(C(=O)NCCCN2CCCC2)C1c1c[nH]c2ccccc12` (centres undefined), the activation is -1.12%.
With `c1ccc(CN=C2Nc3ccccc3CS2)nc1` the figure was -3.81%.
The value for `CC(NS(=O)(=O)c1ccccc1)c1n[nH]c(=S)n1-c1ccccc1` (centres undefined) was -0.57%; that for `C[C@H](NC(=O)c1ccccc1Cl)C(=O)OCC(=O)N1CCN(c2ccccc2)CC1` was 1.01%.
With `CN1c2ccc(C=O)c3c(C=O)ccc(c23)N(C)C1(C)C` the figure was 9.27% (active).
For `CCN(C(=O)Cc1nc(N)n[nH]1)C1(C(=O)Nc2ccccc2)CCCCC1`, the activation is -1.75%.
For `O=C(c1ccco1)N1CCN(C(=S)Nc2cc(F)cc(F)c2)CC1`, the activation was -6.94%.
With `CCOC(=O)Cc1csc(NC(=O)CSc2nnc(-c3cccnc3)n2Cc2ccco2)n1` the figure was -2.57%; with `COc1ccc(S(=O)(=O)N2CCOCC2)cc1NC(=O)Cc1coc2cc(C)ccc12`, -1.58%; with `NC1=CC(=O)C(=O)c2cccnc21`, 15.2% (active).
The value for `COc1ccc2cc(C(=O)C3CCCN(C(=O)c4sc(C)nc4C)C3)ccc2c1` (centres undefined) was -0.96%; that for `COC(=O)c1ccccc1NC(=O)C1(S(=O)(=O)c2ccc(Cl)cc2)CC1` was -4.86%.
On to `O=C(NCc1ccccc1)C1c2ccccc2OCC(=O)N1C1CC1` (centres undefined), for which the activation is 8.21% (active).
The value for `COc1ccc(N2CCN(S(=O)(=O)c3cc4c5c(c3)C(C)C(=O)N5CCC4)CC2)cc1` (centres undefined) was 0.45%.
With `COc1ccc(NC(=O)CN(C)C(=O)/C=C/c2cn(Cc3ccccc3)nc2-c2cccnc2)cc1` the figure was -3.42%; with `O=C(O)C#Cc1cccc2ccccc12`, -6.37%; with `CC(=O)c1ccc(-n2nnnc2SCC(=O)N2CCN(C(=O)c3ccco3)CC2)cc1`, -6.56%.
With `COc1cc(OC)c(C(=O)NCc2ccc3c(c2)OCO3)cc1OC` the figure was 9.15% (active).
`Cc1cc(OC(C)C(=O)Nc2ccc(S(=O)(=O)Nc3onc(C)c3C)cc2)cc(C)c1Cl` (centres undefined): the activation is -4.68%.
With `CCOc1ccc2[nH]c(=O)c(CN(CCCO)C(C)=O)cc2c1` the figure was -0.13%.
For `COc1cccc(/C=C/C(=O)OCC(=O)N2CCN(c3ccccc3)CC2)c1`, the activation is -1.19%.
The value for `CC1(C)S[C@@H]2[C@H](NC(=O)COc3ccccc3)C(=O)N2C1C(=O)OCc1ccccc1` (some centres undefined) was 8.55% (active); that for `CCN(CC)CCCC(C)n1c2nc(=O)[nH]c(=O)c-2nc2cc(Cl)ccc21` (centres undefined) was 11.7% (active); that for `C=CCN1C(=O)C2(OCCCO2)c2cccc(Cl)c21` was -1.83%.
Consider `COc1ccccc1NC(=O)CSc1nnc(Cc2cccn2C)n1-c1ccc(F)cc1`, for which the activation was -0.41%.
